CHX counter – Cycloheximide Counterscreen for Small Molecule Inhibitors of Shiga Toxin; max response, %; cell reporter, cycloheximide protein synthesis inhibition counterscreen; AID 2314, 2010; 300,000 compounds, 12% hits; in the data active means max response mostly above about 13%, no sharp cut-off; inactive means mostly below about 14%; further: read at 38.3 µM for the half of the compounds with a filed dose; 0% is about no effect
Pf growth 96h – Primary qHTS for delayed death inhibitors of the malarial parasite plastid, 96 hour incubation | P. falciparum luciferase reporter growth, 96 h | Potency, µM (doses to about 28.7 µM), inactives show top-dose activity change, negative = inhibition, most hits filed as inhibitors | 320,000 compounds, 6.9% hits; further: potency means the concentration at half of the fitted maximal effect; on the % scale 0 is the no-effect control and ±100 the full control effect
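Luminescence readout: decreased luciferase signal marks inhibited growth of reporter-expressing P. falciparum in infected red cells (2% hematocrit, 0.05% parasitemia final), exposed to compound two generations (96 h, 37 C, 5% CO2).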
Pf growth 48h – Primary qHTS for delayed death inhibitors of the malarial parasite plastid, 48 hour incubation; 310,000 compounds, 5.9% hits; P. falciparum luciferase growth in erythrocytes, 48 h; Potency, µM (series often up to 28.7 µM), without a hit: top-dose activity change, negative = inhibition, hits mostly inhibitors; AID 504832, 2011; further: potency means the concentration at half of the fitted maximal effect; on the % scale 0 is the no-effect control and ±100 the full control effect
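Luciferase-expressing P. falciparum in infected erythrocytes (2% hematocrit, 0.1% parasitemia final) in RPMI 1640/0.5% Albumax were exposed to compound for 48 hours at 37 C, 5% CO2; growth read as luminescence.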
Shiga toxin inh – A qHTS for Small Molecule Inhibitors of Shiga Toxin; Vero cells, Shiga toxin protein synthesis inhibition reporter; inhibition, % at 38.7 µM; 290,000 compounds, 9.2% hits; in the data active means inhibition mostly above about 28%, no sharp cut-off; inactive means mostly below about 43%; further: 0% is about no effect
HCMV inh – qHTS Assay for inhibitors of the human cytomegalovirus (HCMV); HFF cells, HCMV-luciferase reporter, 72 h; stronger effect = lower value; activity change, negative = inhibition, % at 57.5 µM; 410,000 compounds, 4.5% hits; in the data active means activity change below about -60%; inconclusive means no clear call, values can overlap the other calls; inactive means above about -39%; further: on the % scale 0 is the no-effect control and ±100 the full control effect
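Two-dose cell screen: HFF monolayers treated with compounds and infected with luciferase-expressing HCMV at 1 PFU/cell, 72 h at 37C, then lysed for luciferase measurement.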
An asterisk follows results filed as active; ? = inconclusive; / = no result shown; [ ] = remark or other dose. The list is not random: actives were taken first. Their share in the collection is about 20%. Unless noted, the call rests on the fitted dose curve; in most records, active means well fitted inhibition curve with a large enough effect; inconclusive means small, poorly fitted or top-dose-only effect, or another doubt; inactive means no such curve, though single readings can be large or run the other way.

SMILES	CHX counter	Pf growth 96h	Pf growth 48h	Shiga toxin inh	HCMV inh
COc1ccc(Oc2ccc(C(F)(F)F)cc2NC(=O)c2ccc(OC)cc2)cc1	-2	?	?	-9	-34
COc1cc(OC)c(NC(=O)C(Cc2ccccc2)NS(=O)(=O)c2cccc3nsnc23)cc1Cl (centres undefined)	/	/	/	/	3
Cc1nc2ccccc2n1CCOc1ccccc1	12*	-26%	0%	21	?
CCn1c(SCC(=O)Nc2ccc3c(c2)OCO3)nc2c(c1=O)SC(C)C2 (centres undefined)	6	?	?	9	?
O/N=C(/CN(O)/C=C1/C=CC=N1)c1cccs1	7	15µM*	18%	-2	61
CCOC(=O)Cn1c(=O)c2c(nc(N3CCCCC3)n2Cc2ccccc2)n(C)c1=O	-8	?	5.2µM*	12	14
CCOC(=O)N1CCN(C(=O)CSCc2ccccc2)CC1	35*	?	57%	22	-13
COc1ccc(NC(=S)Nc2cc(-c3ccccc3)[nH]n2)cc1Cl	20*	?	?	8	35
CCOc1ccc(C(=O)Nc2nc3ccccc3[nH]2)cc1OCC	51*	?	?	105*	-63*
CCN(CC)CCCNC(=O)c1oc2c(c1C)-c1nn(Cc3ccc(Cl)cc3)cc1CC2	/	/	/	/	-97*
Cc1ccc(S(=O)(=O)N2CCC(C(=O)OCC(=O)N3CCCC3=O)CC2)cc1C	/	27%	-2%	/	-1
CCCn1c(CN(C)Cc2ccccc2)nc2c1c(=O)n(C)c(=O)n2C	-5	45%	-15%	-2	-68*
Fc1ccc(CNc2ccccn2)cc1	20*	-16%	9%	26*	12
C/C(CC(=O)NCCc1ccccc1)=N\NC(=O)COc1ccc(Br)cc1	-6	26%	29%	-9	4
Cc1cc(NC(=O)CSc2nnc(-c3ccccc3)c(-c3ccccc3)n2)no1	-4	-2%	3%	-23	-62*
COc1ccc(C(C)(C)C)cc1NC(=O)CCCN1C(=O)CN(C)C1=O	/	3%	-2%	/	-29
CN1C(=O)/C(=C/C=C2\SCCN2C)SC1=S	58*	182%	141%	82*	/
O=c1c(N2CCc3ccccc3C2)csc2ccc(F)cc12	/	/	/	/	-30
O=C(Nc1cccc2cccnc12)c1cccc2ccccc12	-1	1%	/	-1	?
CC(=O)N(CCN(C)C)c1nc2cc3c(cc2s1)OCCO3	31*	36%	73%	66*	130
COc1cc(Cl)ccc1OCc1cc(C(=O)N[C@H]2CCCCNC2=O)no1	36*	19%	16%	62*	8
Cc1ccc(S(=O)(=O)N/N=C\c2cn(CC(N)=O)c3ccccc23)cc1C	-2	202%	15%	20	32
CCCCN(C)CCNC(=O)c1cc2cc3ccc(OC)cc3nc2o1	-3	1%	12%[0.00184 µM]	-4	5
CCCCOC(=O)Nc1ccc(C(=O)OCCC)cc1	29*	39%	18%	134*	21
COc1ccccc1C(=O)Nc1ccc2nc(SCCOc3ccccc3C)sc2c1	/	/	/	/	-20
SMILES	CHX counter	Pf growth 96h	Pf growth 48h	Shiga toxin inh	HCMV inh
CNc1cccnc1C=NNC(N)=S	/	/	/	/	-99*
CC(Nc1nc(-c2ccc(F)cc2)cs1)c1nc2cc(Cl)c(N3CCCCC3)cc2n1CCOCCO (centres undefined)	/	/	/	/	-18
Cc1ccc(-c2ccc(/C=C(\C#N)C(N)=S)n2C)cc1	59*	?	5%	61*	89
COc1ccc(-n2nc([N+](=O)[O-])c(=NC3CCN(Cc4ccccc4)CC3)n2O)cc1	21	72%	8%	17	-63*
CCOc1ccc2nc(N3CCCC(C(=O)N4CCN(CC)CC4)C3)sc2c1 (centres undefined)	25*	-14%	/	38	161
CC(=O)N1CCc2c(sc3c2c(=O)n(-c2ccc(C)cc2)c(=O)n3CC(=O)Nc2ccccc2)C1	/	/	/	/	73
Cc1ccc(-c2noc(Cn3cc(S(=O)(=O)N4CCCC4)ccc3=O)n2)cc1	/	30%	-17%	/	-15
O=C(N/N=C/c1ccc(Cl)c([N+](=O)[O-])c1)c1cc(-c2ccc3c4c(cccc24)CC3)n[nH]1	-4	?	?	-6	-74*
CCN(CC)C(=O)c1ccc2c(c1)nnn2C	-4	47%	17%	-2	-9

Assay outcomes as filed in PubChem.
